Laboratory results as given in PubChem BioAssay (NCATS).
Results filed as inconclusive are left out. Activity calls are given as the source filed them. Calls come from the whole dose curve; as a rule, active = well fitted inhibition curve with a large enough effect; inconclusive = small, poorly fitted or top-dose-only effect; inactive = no such curve, though single readings can be large or run the other way.

Assay: qHTS assay for measurement of the activity of small molecule inhibitors on Zika virus induced Caspase-3 activity in human iPSC derived neural progenitor cells (hNPCs) (AID 1224857); note: % of control where 0% means no effect; nearly all actives have a fitted effect of over 65% in size
Conditions: hNPCs ZIKV-induced caspase-3/7, Caspase-Glo luminescence, 6 h; series mostly up to 45.7 µM
Source text: National Center for Advancing Translational Sciences [NCATS]
Johns Hopkins University School of Medicine
Increase in the Caspase-3 activity indicates an activation of apoptosis cell death pathway caused by Zika virus infection in certain types of neuronal cells including human neural progenitor cells (hNPCs), astrocytes, and astrocytoma cell line (SNB-19). This cell-based caspase-3 activity assay measures the increased caspase-3 activity in the human iPSC derived neural progenitor cells (hNPCs) after a 6-hour Zika virus infection with a luminescence readout. A decrease in the luminescence signal in this assay by small molecule treatment indicates an inhibitory effect of that small molecule on the Zika virus induced caspase-3 activity that may correlate with its effect on reduction of Zika virus caused cell death.
The medium for hNPCs consists of DMEM/F12, N2 supplement (ThermoFisher, Cat.# 17502048), NEAA (ThermoFisher, Cat. # 11140050), 2 ug/ml heparin, 2 uM cyclopamine, and B27 (ThermoFisher, Cat. # 17504044). A Caspase-Glo 3/7 assay kit (catalog number G8092; Promega, Madison, WI) was used to detect caspase-3 activity induced by Zika virus infection in human cells. The reagent mixture was reconstituted as described in the protocol from the manufacturer. Polystyrene tissue culture treated and PDL coated white plates were obtained from Greiner Bio-One (Monroe, NC). Cells were seeded in 384- or 1536-well assay plates and cultured at 37 C with 5% CO2 for 16 to 20 hours. The typical cell seeding density in the 1536-well plate assay is 350 cells/well in 3 ul medium for hNPCs in tissue culture treated plates. Compounds were added to cells and incubated for one hour before addition of ZIKV solution to cells (2 FFU/cell). After incubation at 37 C with 5% CO2 for 6 hours, the reagent mixture of Caspase-Glo 3/7 assay kit was added to each well, followed by incubation at room temperature for 30 minutes. The luminescence intensity of the assay plates was measured using a ViewLux plate reader (PerkinElmer). Data were normalized by using the cell-containing wells without ZIKV as a negative control (0% induction of caspase 3/7 activity) and wells containing ZIKV infected cells (Caspase-3 activity induced) as a positive control (100% induction of caspase 3 activity). The percentage inhibitions of the increased Caspase-3 activity by small molecule inhibitors were then calculated.

Row | Structure (SMILES) | outcome | activity change, negative = inhibition
1 | Cc1ncc(CSSCc2cnc(C)c(O)c2CO)c(CO)c1O | inactive | 
2 | CC(C)(Oc1ccc(Cl)cc1)C(=O)O | inactive | 
3 | COc1cc(OC)cc(OC)c1 | inactive | 
4 | CC(=O)OCC(=O)[C@@]1(OC(C)=O)[C@@H](C)C[C@H]2[C@@H]3C[C@H](F)C4=CC(=O)C=C[C@]4(C)[C@@]3(F)[C@@H](O)C[C@@]21C | inactive | 
5 | Oc1c(I)cc(Cl)c2cccnc12 | inactive | 
6 | NC(=O)C(=O)N/N=C/c1ccc([N+](=O)[O-])o1 | inactive | 
7 | O=C(Nc1ccc(Cl)c(Cl)c1)C1CC1 | inactive | 
8 | CN(C)CC/C=C1/c2ccccc2COc2ccc(CC(=O)O)cc21 | inactive | 
9 | OC(CCN1CCCCC1)(c1ccccc1)c1ccccc1 | inactive | 
10 | CN=C(NC#N)Nc1ccc(C2=NNC(=O)CC2C)cc1 (stereo not given) | inactive | 
11 | CC[C@@H](CO)NCCN[C@@H](CC)CO | inactive | 
12 | O=C(OCCOCCO)c1ccccc1Nc1cccc(C(F)(F)F)c1 | inactive | 
13 | CC(=O)OCC(=O)[C@@]1(O)CC[C@H]2[C@@H]3CCC4=CC(=O)C=C[C@]4(C)[C@H]3[C@@H](O)C[C@@]21C | inactive | 
14 | CN1C2CCC1CC(OC(=O)c1c[nH]c3ccccc13)C2 (stereo not given) | inactive | 
15 | O=C1OC(c2ccc(O)cc2)(c2ccc(O)cc2)c2ccccc21 | inactive | 
16 | CCN1CCC[C@H]1CNC(=O)c1c(OC)ccc(Br)c1OC | inactive | 
17 | CCCCC1=NC2(CCCC2)C(=O)N1Cc1ccc(-c2ccccc2-c2nn[nH]n2)cc1 | inactive | 
18 | CCCOC(C(=O)OC1CCN(C)CC1)(c1ccccc1)c1ccccc1 | inactive | 
19 | Cc1cccc(C)c1NC(=O)CN1CCN(CCCC(c2ccc(F)cc2)c2ccc(F)cc2)CC1 | inactive | 
20 | CCCCOc1ccc(OCCCN2CCOCC2)cc1 | inactive | 

Row | Structure (SMILES) | outcome | activity change, negative = inhibition
21 | CC(=O)OCC(=O)NCCCOc1cccc(CN2CCCCC2)c1 | inactive | 
22 | CN(C)C(=S)SC(=S)N(C)C | inactive | 
23 | O=c1[nH]c(=O)n([C@H]2C[C@H](O)[C@@H](CO)O2)cc1C(F)(F)F | inactive | 
24 | OCc1ccccc1O | inactive | 
25 | CN1CCC(=C2c3ccccc3Sc3ccccc32)CC1 | inactive | 
26 | COC(=O)C1=C(C)NC(C)=C(C(=O)O[C@@H]2CCCN(Cc3ccccc3)C2)[C@@H]1c1cccc([N+](=O)[O-])c1 | inactive | 
27 | CC(C)NC[C@@H](O)COc1cccc2ccccc12 | inactive | 
28 | NCCCC[C@H](N[C@@H](CCc1ccccc1)C(=O)O)C(=O)N1CCC[C@H]1C(=O)O | inactive | 
29 | Clc1ccc2c(c1)CCc1cccnc1C2=C1CCNCC1 | inactive | 
30 | C[C@@H](CN(C)C)CN1c2ccccc2Sc2ccccc21 | inactive | 
31 | CCN(CC)CCNC(=O)COc1ccc(Cl)cc1 | inactive | 
32 | CC(=O)Oc1ccc2c(c1)CC[C@@H]1[C@@H]2CC[C@]2(C)[C@@H](O)CC[C@@H]12 | inactive | 
33 | Nc1ccc(/C=C/c2ccc(N)cc2S(=O)(=O)O)c(S(=O)(=O)O)c1 |  | -14.7% [at 0.568 µM] (inactive)
34 | COc1ccc(CN2CCN(C(c3ccc(F)cc3)c3ccc(F)cc3)CC2)c(OC)c1OC | inactive | 
35 | Cc1c(C)n(Cc2ccccc2)c2ccc(C(=O)OCCN(C)C)cc12 | inactive | 
36 | CN=C(NC#N)NCCSCc1csc(N=C(N)N)n1 | inactive | 
37 | CC(=O)OCC(=O)[C@@]12OC(C)(C)O[C@@H]1C[C@H]1[C@@H]3C[C@H](F)C4=CC(=O)C=C[C@]4(C)[C@@]3(F)[C@@H](O)C[C@@]12C | inactive | 
38 | Oc1ccc(Cl)cc1Sc1cc(Cl)ccc1O | inactive | 
39 | O=C(O)c1cc2cc(Cc3cccnc3)ccc2o1 | inactive | 
40 | CC(=O)Oc1ccc(C(c2ccc(OC(C)=O)cc2)c2ccccn2)cc1 | inactive | 
